Results taken from PubChem BioAssay AID1159580 (chemical genetic matrix, 2015).
The campaign covered roughly 5,500 compounds. About 2,000 (36%) were called active. Another 18% or so got no clear call; they are omitted. Rule as the data show it: active = normalized growth mostly below about 0.91 (no sharp cut-off); inconclusive = no clear call, values can overlap the other calls; inactive = mostly above about 0.92. The list shows a part of the results.

Assay: chemical genetic growth profiling, strain panel (AID 1159580);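 also: tested at 20 µM; growth read once vehicle control cultures reached saturation at 30 °C; 1 = growth at the plate median or of vehicle wells; lower values mean less growth of the strain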
Settings: growth OD

Measured: normalized growth

CCCOc1ccc2nc(NC(=O)OC)[nH]c2c1
inactive: S. cerevisiae deletion strains, locus YJR075W, strain HOC1, stronger effect = lower value 0.992 | S. cerevisiae deletion strains, locus YKL009W, strain mrt4, stronger effect = lower value 0.99 | S. cerevisiae deletion strains, locus YKL068W, stronger effect = lower value 0.995 | S. cerevisiae deletion strains, locus YKL085W, strain MDH1 (second series), stronger effect = lower value 0.995 | S. cerevisiae deletion strains, locus YKL085W, strain MDH1, stronger effect = lower value 0.995 | S. cerevisiae deletion strains, locus YKL160W, strain elf1, stronger effect = lower value 1.02 | S. cerevisiae deletion strains, locus YKL190W, strain CNB1, stronger effect = lower value 1.02 | S. cerevisiae deletion strains, locus YKR001C, strain vps1, stronger effect = lower value 0.96 | S. cerevisiae deletion strains, locus YKR026C, strain gcn3, stronger effect = lower value 1.02 | S. cerevisiae deletion strains, locus YKR091W, strain srl3, stronger effect = lower value 1.01 | S. cerevisiae deletion strains, locus YLL001W, strain dnm1, stronger effect = lower value 1.01 | S. cerevisiae deletion strains, locus YLL026W, stronger effect = lower value 1.01 | S. cerevisiae deletion strains, locus YLL041C, strain sdh2, stronger effect = lower value 1.01 | S. cerevisiae deletion strains, locus YLR027C, strain aat2, stronger effect = lower value 1.01 | S. cerevisiae deletion strains, locus YLR039C, strain RIC1, stronger effect = lower value 0.833 | S. cerevisiae deletion strains, locus YLR058C, strain SHM2, stronger effect = lower value 0.99 | S. cerevisiae deletion strains, locus YLR102C, strain apc9, stronger effect = lower value 0.981 | S. cerevisiae deletion strains, locus YLR113W, strain HOG1, stronger effect = lower value 1.03 | S. cerevisiae deletion strains, locus YLR221C, strain rsa3, stronger effect = lower value 1.01 | S. cerevisiae deletion strains, locus YLR258W, strain gsy2, stronger effect = lower value 1.01 | S. cerevisiae deletion strains, locus YLR262C, strain YPT6 (second series), stronger effect = lower value 0.955 | S. cerevisiae deletion strains, locus YLR262C, strain YPT6, stronger effect = lower value 0.849 | S. cerevisiae deletion strains, locus YLR268W, strain sec22, stronger effect = lower value 0.971 | S. cerevisiae deletion strains, locus YLR320W, strain mms22, stronger effect = lower value 1.04 | S. cerevisiae deletion strains, locus YLR330W, strain CHS5, stronger effect = lower value 0.989 | S. cerevisiae deletion strains, locus YLR342W, strain FKS1 (second series), stronger effect = lower value 0.973 | S. cerevisiae deletion strains, locus YLR342W, strain FKS1, stronger effect = lower value 1.03 | S. cerevisiae deletion strains, locus YLR357W, strain rsc2, stronger effect = lower value 1.02 | S. cerevisiae deletion strains, locus YLR370C, strain arc18, stronger effect = lower value 1.02 | S. cerevisiae deletion strains, locus YLR371W, strain rom2, stronger effect = lower value 0.983 | S. cerevisiae deletion strains, locus YLR384C, strain iki3, stronger effect = lower value 1.01 | S. cerevisiae deletion strains, locus YLR418C, strain cdc73, stronger effect = lower value 0.878 | S. cerevisiae deletion strains, locus YML016C, strain PPZ1, stronger effect = lower value 0.983 | S. cerevisiae deletion strains, locus YML032C, strain rad52, stronger effect = lower value 0.982 | S. cerevisiae deletion strains, locus YML120C, strain ndi1, stronger effect = lower value 1.02 | S. cerevisiae deletion strains, locus YMR058W, strain fet3, stronger effect = lower value 1.01 | S. cerevisiae deletion strains, locus YMR078C, strain ctf18, stronger effect = lower value 0.979 | S. cerevisiae deletion strains, locus YMR125W, strain sto1, stronger effect = lower value 1.02 | S. cerevisiae deletion strains, locus YMR129W, stronger effect = lower value 1.02 | S. cerevisiae deletion strains, locus YMR205C, strain PFK2, stronger effect = lower value 1.03 | S. cerevisiae deletion strains, locus YMR223W, strain ubp8, stronger effect = lower value 0.96 | S. cerevisiae deletion strains, locus YMR231W, strain pep5, stronger effect = lower value 1.01 | S. cerevisiae deletion strains, locus YMR263W, strain SAP30, stronger effect = lower value 0.989 | S. cerevisiae deletion strains, locus YMR307W, strain GAS1, stronger effect = lower value 0.844 | S. cerevisiae deletion strains, locus YNL067W, strain RPL9B, stronger effect = lower value 1.01 | S. cerevisiae deletion strains, locus YNL071W, strain lat1, stronger effect = lower value 1.02 | S. cerevisiae deletion strains, locus YNL128W, strain TEP1, stronger effect = lower value 0.975 | S. cerevisiae deletion strains, locus YNL183C, strain NPR1, stronger effect = lower value 1.01 | S. cerevisiae deletion strains, locus YNL209W, strain ssb2, stronger effect = lower value 1.02 | S. cerevisiae deletion strains, locus YNL233W, strain BNI4, stronger effect = lower value 1.01 | S. cerevisiae deletion strains, locus YNL248C, strain rpa49, stronger effect = lower value 1.02 | S. cerevisiae deletion strains, locus YNL250W, strain rad50, stronger effect = lower value 0.98 | S. cerevisiae deletion strains, locus YNL271C, strain bni1, stronger effect = lower value 0.986 | S. cerevisiae deletion strains, locus YNL298W, strain CLA4, stronger effect = lower value 0.965 | S. cerevisiae deletion strains, locus YNL307C, strain MCK1, stronger effect = lower value 0.972 | S. cerevisiae deletion strains, locus YNL322C, strain KRE1 (second series), stronger effect = lower value 1 | S. cerevisiae deletion strains, locus YNL322C, strain KRE1, stronger effect = lower value 1 | S. cerevisiae deletion strains, locus YNR049C, strain mso1, stronger effect = lower value 1.01 | S. cerevisiae deletion strains, locus YNR052C, strain pop2, stronger effect = lower value 0.977 | S. cerevisiae deletion strains, locus YOL006C, strain TOP1, stronger effect = lower value 0.983 | S. cerevisiae deletion strains, locus YOL012C, strain htz1 0.822 | S. cerevisiae deletion strains, locus YOL147C, strain pex11, stronger effect = lower value 0.975 | S. cerevisiae deletion strains, locus YOR001W, strain rrp6, stronger effect = lower value 1.02 | S. cerevisiae deletion strains, locus YOR061W, strain CKA2, stronger effect = lower value 0.992 | S. cerevisiae deletion strains, locus YOR069W, strain VPS5, stronger effect = lower value 0.993 | S. cerevisiae deletion strains, locus YOR070C, strain gyp1, stronger effect = lower value 1.01 | S. cerevisiae deletion strains, locus YOR080W, strain dia2, stronger effect = lower value 1.02 | S. cerevisiae deletion strains, locus YOR083W, strain WHI5, stronger effect = lower value 1.02 | S. cerevisiae deletion strains, locus YOR106W, strain vam3, stronger effect = lower value 0.999 | S. cerevisiae deletion strains, locus YOR136W, strain idh2, stronger effect = lower value 0.995 | S. cerevisiae deletion strains, locus YOR144C, strain elg1, stronger effect = lower value 0.988 | S. cerevisiae deletion strains, locus YOR184W, strain ser1, stronger effect = lower value 0.957 | S. cerevisiae deletion strains, locus YOR231W, strain MKK1, stronger effect = lower value 1.07 | S. cerevisiae deletion strains, locus YOR265W, strain rbl2, stronger effect = lower value 1.01 | S. cerevisiae deletion strains, locus YOR270C, strain vph1, stronger effect = lower value 1.02 | S. cerevisiae deletion strains, locus YOR290C, strain snf2, stronger effect = lower value 1.01 | S. cerevisiae deletion strains, locus YOR316C, strain cot1, stronger effect = lower value 0.983 | S. cerevisiae deletion strains, locus YPL051W, strain arl3, stronger effect = lower value 1.01 | S. cerevisiae deletion strains, locus YPL078C, strain atp4, stronger effect = lower value 1.02 | S. cerevisiae deletion strains, locus YPL106C, strain sse1, stronger effect = lower value 1.02 | S. cerevisiae deletion strains, locus YPL240C, strain hsp82, stronger effect = lower value 1.01 | S. cerevisiae deletion strains, locus YPL256C, strain CLN2, stronger effect = lower value 1.02 | S. cerevisiae deletion strains, locus YPR119W, strain clb2, stronger effect = lower value 0.987 | S. cerevisiae deletion strains, locus YPR141C, strain kar3, stronger effect = lower value 0.993 | S. cerevisiae deletion strains, locus YPR163C, strain tif3, stronger effect = lower value 0.982 | S. cerevisiae deletion strains, locus YPR167C, strain met16, stronger effect = lower value 0.977 | S. cerevisiae deletion strains, strain wtn01, stronger effect = lower value 0.967 | S. cerevisiae strains, strain wild type, stronger effect = lower value 0.995
active: S. cerevisiae deletion strains, locus YML124C, strain tub3, stronger effect = lower value 0.88 | S. cerevisiae deletion strains, locus YNL153C, strain GIM3, stronger effect = lower value 0.438 | S. cerevisiae deletion strains, locus YPL241C, strain CIN2, stronger effect = lower value 0.606
